Shown is part of a subset that was picked to be rich in hits.
Methyltransferases – Primary Screen for Target Class Profiling of Small Molecule Inhibitors of Methyltransferases | 25,000 tested, 3.9% active | AID 1745853, 2022 | purified enzyme, MTase-Glo SAH luminescence; hits give low values | calls only at 40 µM; call rule not given here
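Each enzyme was assayed with SAM and its substrate. SAH formation detected by MTase-Glo luminescence; single-point 40 uM screen[…].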
MTase-Glo ctr – inhibits MTase-Glo coupling enzymes without methyltransferase | shares compounds with Methyltransferases | MTase-Glo coupled enzymes, SAH conversion luminescence, no MTase | Potency, µM (doses to about 57.3 µM), inactives show at the highest dose activity change, negative = inhibition, most hits filed as inhibitors | 180 tested, 6% active | AID 1745851; active = well fitted inhibition curve with a large enough effect; also: potency is read from the fitted curve at half-maximal effect
Starred values were filed as active, the others as inactive; i = inactive; ? = inconclusive; + = active, no number; [ ] = another dose, or the depositor's remark. % is scaled to controls: 0 for no effect and ±100 for the full control effect.

SMILES	Methyltransferases	others
CC1(C(=O)NC2CCCCCC2)Cn2nc(-c3ccco3)cc2C(=O)N1CCc1ccccc1 (stereo not drawn)	i
CNC(=O)NCCc1ncc(C)n1C1CCCCCCC1	+	MTase-Glo ctr=0.0%
CCCn1c(=O)c2ccccc2n2c(SCc3ccccc3Cl)nnc12	i
CN1CCN(c2ncnc3c2CN(C2CCCCC2)C(=O)CN3C)CC1	i
Cn1c(=O)c2ccc(C(=O)NC3CCCCC3)cc2n2c(SCc3ccccc3F)nnc12	i
Cc1noc(C)c1[S+](=O)([O-])N1CCn2c(nn(-c3ccc(C(F)(F)F)cc3)c2=O)C1	+	MTase-Glo ctr=-2.5%
Cc1ccc(NC(=O)N2CCn3cccc3C2C)cc1 (stereo not drawn)	i
CN1CCN(c2ncnc3sc4c(c23)CCNC4)CC1	+	MTase-Glo ctr=15.2µM*
COCCNC(=O)c1cc2n(n1)CC(C)(C(=O)NC1CCCC1)N(C)C2=O (stereo not drawn)	i
CCOc1ccc(CCNc2nc3c(S(=O)(=O)c4ccccc4)nnn3c3ccccc23)cc1OCC	i
Cc1cnc(CCNC(=O)c2n[nH]c(=O)c3ccccc23)n1C1CCCCC1	+	MTase-Glo ctr=-5.7%
Cc1cnc(CCNC(=O)Cc2ccncc2)n1CC1CC1	i
CN(C)CC1(O)CCC2(CCN(C(=O)c3cccn3C)CC2)CC1	+	MTase-Glo ctr=5.41µM*
c1ccc(CCN2CCNc3cc(NCc4cccnc4)ncc3C2)cc1	+	MTase-Glo ctr=?
CCCCN1C(=O)c2cc(C(=O)Nc3cc(OC)cc(OC)c3)nn2CC1(C)C(=O)NC1CCCC1 (stereo not drawn)	i
CC(C)NC(=O)c1ccccc1OCC1CCCN(Cc2cn(C)c3ccccc23)C1 (stereo not drawn)	+	MTase-Glo ctr=4.4%
O=[S+]1([O-])NC2(CCN(Cc3ccc(F)cc3)CC2)CNc2ccccc21	i
Cc1ccc(NC(=O)N2CCc3c(c4ccccc4n3CC3CC3)C2)cc1	+	MTase-Glo ctr=5.1%
Cc1cnc(C(=O)NCCc2ccc(S(=O)(=O)NC(=O)NC3CCCCC3)cc2)cn1	i
COc1ccc(NC(=O)CCc2ccnc(N3CCCC3)c2)c(OC)c1	+	MTase-Glo ctr=-0.5%
CN1CCCN(C[C@@H]2CN(C(=O)c3ccn(C)n3)C[C@@H]2CO)CC1	i
COc1ccc(NC(=O)Cn2nc3n(CCC(C)C)c(=O)c4ccccc4n3c2=O)cc1OC	i
COc1ccc2c(c1)c(CN1C[C@@H](CO)[C@H](c3nc(C)no3)C1)cn2C	i
COc1ccccc1CCNC(=O)CCCn1ccc2cc(S(=O)(=O)N3CCCC3)ccc21	i
CC(C)CN[C@H]1CO[C@H]2[C@@H]1OC[C@@H]2Nc1nccc(-c2cccs2)n1	i
SMILES	Methyltransferases	others
CC(C)CCNC(=O)C1(C)Cn2c(cc3ccccc32)C(=O)N1CCc1ccc(Cl)cc1 (stereo not drawn)	i
CCn1cnnc1CC1CCN(C(=O)c2nccc3ccccc23)C1 (stereo not drawn)	i
O=C(CCc1nnc2n(Cc3ccc(F)cc3)c(=O)c3ccccc3n12)NC1CCCCC1	i
COc1ccc(C2=NOC(C(=O)N3CCN(c4ccc(F)cc4)CC3)C2)cc1 (stereo not drawn)	i
CCCNC(=O)c1cc2n(n1)CC(C)(C(=O)NC1CCCC1)N(CCC)C2=O (stereo not drawn)	i
Cn1cccc1CN1C[C@@H](CO)[C@H](c2ccncc2)C1	i
Cc1noc(C)c1-c1cnc(Nc2ccc(F)c(Cl)c2)c2c1CCO2	i
Cn1cc(CN2CCOc3cc([S+](=O)([O-])Nc4ccccc4)ccc3C2)cn1	i
O=C(NCCCN1CCc2ccccc2C1)C1CCc2ncc(-c3ccc(F)cc3)n2C1 (stereo not drawn)	+	MTase-Glo ctr=-1.6%
C=Cc1ccc(Cn2nc3n(Cc4ccccc4)c(=O)c4ccc(C(=O)NC5CCCC5)cc4n3c2=O)cc1	i
COC(=O)CNC(=O)NCCc1ncc(C)n1C1CCCC1	i
CC1(C(=O)NC2CCCCCCC2)Cn2c(ccc2-c2ccco2)C(=O)N1CCc1ccco1 (stereo not drawn)	i
Cc1ccc(NC(=O)N2CCCN(CCn3nc4n(c3=O)CCCC4)CC2)cc1F	i
CC(C)c1ccc(CC(=O)N2CCCc3ncc(C(=O)NCCc4c[nH]c5ccccc45)cc32)cc1	i
CCCN1C(=O)c2c(C(=O)NCc3ccc(F)cc3)ncn2CC1(C)C(=O)NCCC(C)C (stereo not drawn)	i
Cc1cnc(CC2CCN(C(=O)Nc3ccc4c(c3)OCCO4)C2)n1C1CC1 (stereo not drawn)	i
COc1ccc2nc(C[C@@H]3C[C@@H](C(C)C)[C@H](CNC(=O)NC4CCCCC4)C=C3C)[nH]c2c1	i
CC(C)NC(=O)c1ccc2c(=O)n(C(C)C)c3n[nH]c(=O)n3c2c1	i
Cc1ccc(N2C(=O)c3ccc(-c4ccco4)n3CC2(C)C(=O)NCc2ccccc2)cc1 (stereo not drawn)	i
CC(C)CNc1ccc2c(n1)C(C)(C(=O)NCc1cccnc1)CN(Cc1ccccc1)C2 (stereo not drawn)	i
COc1cc(C)c(C(=O)NC2C(C)OC(OC3CCC(C)C4C3C=C(C)C3/C(C)=C\CC/C(C)=C/C5(C)C=C(C(=O)O)C(C)CC56OC(=O)/C(=C(\O)C34C)C6=O)C(O)C2(C)O)c(O)c1 (stereo not drawn)	i
CC1=C[C@@H](CN(CC2CC2)CC2CC2)[C@H](C(C)C)C[C@H]1Cc1nc2ccncc2[nH]1	+	MTase-Glo ctr=35µM*
CCCn1ncc(CN2CCCC23CCN(c2ncccn2)CC3)c1C	i
CC(=O)Nc1c2n(c3ccc(F)cc13)CC(C)(C(=O)NCCC(C)C)N(C1CCCC1)C2=O (stereo not drawn)	i
O=C(Nc1ccccc1)c1cc2n(n1)CCN(C(=O)COc1ccccc1)C2	i
SMILES	Methyltransferases	others
COc1ccccc1CN1C(=O)c2cc(-c3ccco3)nn2CC1(C)C(=O)NC1CCCCCC1 (stereo not drawn)	i
COc1ccc(CNC(=O)c2cc3n(n2)CC(C)(C(=O)NCCC(C)C)N(C)C3=O)cc1 (stereo not drawn)	i
O=C(Nc1ccc2c(c1)OCCO2)N1CC(c2nc(CCOCC3CC3)no2)C1	i
O=C(c1cc(-c2ccccc2)n[nH]1)N1CCc2c(nc(-c3ccccc3)[nH]c2=O)C1	+	MTase-Glo ctr=3.9%
Nc1ccc(-c2nc3ccc(-c4nc5ccc(N)cc5[nH]4)cc3[nH]2)cc1	i
COc1ccc(-c2nnc3n2CCN([S+](=O)([O-])c2c(C)noc2C)C3)cc1	i
Cc1cnc(CCNC(=O)c2cccs2)n1C1CCC1	+	MTase-Glo ctr=3.2%
CCOCCCN1C(=O)c2cc3sccc3n2CC1(C)C(=O)NC1CCCCCCC1 (stereo not drawn)	i
CCNc1ncnc2sc3c(c12)CCN(C(=O)COC)C3	i
CCOC(=O)c1cc2n(n1)CC(C)(C(=O)NCCCOC)N(c1ccc(F)cc1C)C2=O (stereo not drawn)	i
COc1ccc(-c2n[nH]n3c2nc(=O)c2ccc(C(=O)NCc4ccccc4F)cc23)cc1	i
O=C(NCC1CC1)C1CCc2ncc(-c3ccc(F)cc3)n2C1 (stereo not drawn)	i
